# Source: PubChem BioAssay (NCI)
# Compounds without any hit were thinned out: in the full panel of roughly 83,000, 20% have a hit.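 Results are percent growth after 48 hours of single-concentration exposure. 100 means growth as in untreated cells, lower positive values show inhibition; negative values down to -100 show cell death.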 Unmarked numbers belong to inactive results. Calls of active or inactive are those of the source. Rule for the calls: active = growth percent below 10; inactive = the rest.
# Columns and labels:
# Assay in all cases: NCI-60 one-dose screen, 48 h (100 = growth as untreated, 0 = no growth, -100 = all killed)
# Conditions in all cases: 10 µM unless noted
# [1] = test system: EKVX NSCLC
# [2] = test system: SN12C renal
# [3] = test system: UO-31 renal
# [4] = test system: ACHN renal
# [5] = test system: CAKI-1 renal
# [6] = test system: A498 renal
# [7] = test system: CCRF-CEM leukemia
# [8] = test system: MOLT-4 leukemia
# [9] = test system: TK-10 renal
Structure (SMILES),growth [1],growth [2],growth [3],growth [4],growth [5],growth [6],growth [7],growth [8],growth [9]
CCOC(=O)c1ccc2c(c1)c1c(C)c3cnccc3c(C)c1n2C,-13.4% (active),-58.2% (active),-53.6% (active),-95% (active),-25% (active),-78.7% (active),-2.56% (active),2.2% (active),
Cc1ccc2c(n1)C[C@H](C(C)(C)O)CC[C@H]2C,92.4%,98.4%,90.6%,102%,92.8%,98.1%,106%,103%,97.5%
C(CCCSC1=NCCN1)CCSC1=NCCN1,109%,103%,80.3%,100%,101%,103%,101%,102%,122%
O=C(Nc1ncc(Cc2ccccc2)s1)c1cc(-c2ccccc2)nc2ccccc12,98.1%,104%,78.7%,99.4%,93.7%,103%,95.4%,95.6%,98.1%
COC(CCP(=O)(c1ccccc1)c1ccccc1)(C(=O)c1ccccc1)c1ccccc1 (stereo unspecified),59.2%,96.7%,33.4%,71.5%,87.1%,83.4%,35.4%,18.3%,81.1%
CC(C)(C)n1cc(-c2ccnc(NCCNS(=O)(=O)c3ccc(Br)cc3)c2)c(-c2cccc(O)c2)n1,43.4%,35.7%,22.7%,25%,29.1%,11.5%,27.7%,12.9%,55.6%
COC12C=C/C(=C(/C(=O)OCc3ccccn3)C(=O)CCCCCCCCC3(OC)C=C/C(=C(/C(=O)OCc4ccccn4)C(=O)CCCCCCCC1)O3)O2,-9.9% (active),-22.2% (active),-45.7% (active),-14.9% (active),-4.53% (active),-86.3% (active),0.645% (active),0.868% (active),4.32% (active)
O=C(O)CCCN1C(=O)CSC1=S,103%,94.9%,87.9%,108%,104%,105%,99.6%,98.4%,131%
C=C(C[n+]1ccccc1)[C@@H]1CC[C@]2(C(=O)OC)CC[C@]3(C)[C@H](CC[C@@H]4[C@@]5(C)CCC(=O)C(C)(C)[C@@H]5CC[C@]43C)[C@@H]12,93.4%,87.8%,86.4%,95.4%,83.5%,88.7%,82.6%,78.9%,102%
Nc1ccc(N)c2c1C(=O)c1cccc([N+](=O)[O-])c1C2=O,38.2%,25.9%,33.4%,15.9%,5.03% (active),-73.8% (active),48.3%,46.5%,45.3%
Brc1ccc(-c2nn(-c3ccccc3)cc2-c2nn[nH]n2)s1,83.5%,80%,52.8%,89.5%,88.1%,65.7%,90.9%,99.1%,102%
O=C(O)/C=C/c1cn(-c2ccccc2)nc1-c1ccc(F)cc1,97.2%,91.1%,60.7%,92%,88.9%,76.1%,86.4%,109%,103%
Nc1ncc(-c2ccc3ncnc(N4CCc5cc(F)c(Cl)cc54)c3c2)cc1C=O,4.02% (active),12.9%,0.272% (active),7.1% (active),-0.981% (active),-62.8% (active),18.4%,2.46% (active),-6.72% (active)
COc1cc(C2=Nc3c(N)nc(N)nc3NC(c3cccc(Nc4ccnc5cc(C(F)(F)F)ccc45)c3)C2)cc(OC)c1OC (stereo unspecified),66%,73%,51.8%,96.8%,58.6%,79.8%,51.7%,19.2%,108%
COc1ccc(-n2c(=O)n(-c3ccc(-c4nc5ccc(F)cc5s4)cc3)c(=O)c3cccnc32)cc1,91.6%,100%,75.6%,103%,85.3%,98.2%,102%,97.7%,119%
CC(C)C(=O)Nc1ncc(C(=O)NCCN(Cc2ccccc2)C(=O)c2ccc(S(=O)(=O)Nc3ccccc3)cc2)s1,97.6%,91.4%,80.2%,,92.4%,87.7%,96.2%,,100%
CCOC(=O)C1=C(c2ccccc2)N=C2N(c3ccccc3)N=C(C(C)=O)N2C1c1ccc(Br)cc1 (stereo unspecified),93.9%,90%,72.7%,93.3%,87.1%,42.9%,87.7%,93.6%,109%
CC1(C)CCC[C@]23C(=O)O[C@](O)(C(=O)C4=C[C@@](C)(/C=C/CCCc5ccc6ccc7cccc8ccc5c6c78)CC[C@@]42O)[C@@H]13,-84.9% (active),-94.4% (active),-97.1% (active),-100% (active),-98.5% (active),-87.9% (active),0.0961% (active),9.46% (active),-88.7% (active)
C1=C2CCCC3=Cc4ccccc4OC23Oc2ccccc21,57.8%,34.4%,43.3%,47.3%,27.2%,5.61% (active),18.3%,17.5%,55.4%
O=C(O)COc1ccc(F)cc1,103%,98.1%,91.6%,111%,94.7%,97.4%,104%,,91.4%
Clc1ccc(C2=Nn3c(nnc3-c3cc(Cl)cc(Cl)c3Cl)SC2)cc1,70.6%,88.4%,51.6%,58.2%,,55.9%,36.1%,26.7%,87.4%
O=C1CC2C=CCN2C=C1NC(=O)c1ccccc1 (stereo unspecified),94.6%,99.5%,98.2%,104%,101%,102%,109%,96.3%,93.5%
O=C(NCCN1CCOCC1)c1cncnc1Nc1ccc2c(ccn2Cc2ccccn2)c1,104%,93.7%,88.5%,107%,92.4%,101%,121%,104%,98.7%
CC(C)=CC(=O)C1C(=O)c2ccccc2C1=O,99.4%,95.1%,92.3%,97.1%,81%,87.6%,98.1%,103%,108%
O=C1N/C(=N/N=C(c2ccccc2)c2ccccc2)S/C1=C\c1ccc(Br)cc1,101%,98%,73.1%,97.7%,77.2%,89.2%,84.4%,,107%
c1ccc(-c2nc(N3CCNCC3)c3oc(-c4ccccc4)nc3n2)cc1,-68.4% (active),-82.1% (active),-99.8% (active),-100% (active),-94% (active),88.2%,-31.1% (active),,-71.3% (active)
c1ccc(Cn2cc3c(c2)-c2nc(Nc4ccccc4)ncc2CC3)cc1,72.1% [100 µM],87.8% [100 µM],93% [100 µM],81.8% [100 µM],59.2% [100 µM],105% [100 µM],2.85% [100 µM] (active),107% [100 µM],72.8% [100 µM]
